Screening data: PubChem BioAssay, Broad Institute
aSyn 5UTR act: Activators via SNCA 5'UTR binding, MLPCN | alpha-synuclein 5'UTR reporter, activators screen | activity score, % (tested at 7.5 µM), hits read low | hit rate 7.1% among 300,000; in the data active = activity score below about -60%
Active calls of the source: *. Only a sample is shown.

SMILES	aSyn 5UTR act
Cc1cccc(C(=O)Nc2ccc(O)cc2)c1	-98*
COc1cccc(/C=N/Nc2ccc(C(=O)O)cc2)c1O	113
CC1=CC(=C2N=C(c3ccccc3)OC2=O)C=C(C)O1	-146*
CCOc1ccc(C(=O)Nc2ccc3nc(N4CCN(CC)CC4)cc(C)c3c2)cc1	67
Clc1ncccc1-c1nc2ccccc2s1	-149*
CCOC(=O)c1cc(C(=O)Nc2ccccc2F)nn1C	-159*
CCCC(=O)N1CCc2cc(-c3nc(N)sc3C)ccc21	-208*
Cc1ccc(C(=O)OCC(=O)c2cc(C)n(CC3CCCO3)c2C)cc1 (stereo not drawn)	-161*
CC1=NN(c2ccccc2)C(=O)/C1=C/c1c(O)n(-c2ccc(F)c(Cl)c2)[nH]c1=O	-105*
COc1ccc(NC(=O)c2cc3c([nH]c4ccccc43)c(C)n2)cc1	-84*
COc1cc(O)cc(O)c1C(=O)/C=C/c1ccccc1	-140*
Cc1ccnc(Nc2nc(-c3ccc(O)c(O)c3)cs2)c1	-148*
Cn1ncc(Cl)c1C(=O)Nc1ccc2c(c1)CCC2	-138*
CCCCNc1c(-c2cccc(-c3cc(C(C)=O)cs3)c2)nc2ccc(C)cn12	-71*
CS(=O)(=O)c1ccc2sc(NC(=O)c3cc4ccccc4o3)nc2c1	-96*
Cc1ccc(NC(=S)/C(=C(\[O-])c2ccc(C)c([N+](=O)[O-])c2)[n+]2ccccc2)cc1C	-158*
COc1ccc(C(CNC(=O)c2sccc2C)N2CCOCC2)cc1 (stereo not drawn)	-70*
Nc1ccc(C(=O)c2ccc3c(c2)OCCO3)cc1N	-166*
O=C(COc1ccc(Cl)cc1Cl)Nc1cccc(-c2ccc(N3CCOCC3)nn2)c1	-72*
CN(C)c1ccc(NC(=O)Nc2cccc(Cl)c2)cc1	-138*
CN(C)CCn1c2ccccc2c2nc3ccc([N+](=O)[O-])cc3cc21	104
O=C(c1cc(COc2ccc3ncccc3c2)on1)N1CCC[C@H]1CO	-67*
Cc1cc(C)nc(NC(=O)c2ccc3c(c2)OCO3)c1	-94*
COc1cccc(/C=N/NC(=O)c2cccs2)c1	-137*
COc1ccc(/C=C2/SC(=S)N(CC(=O)O)C2=O)cc1OCc1ccc(Cl)cc1	-132*
SMILES	aSyn 5UTR act
Oc1ccc(Nc2nc(-c3ccc(O)cc3)cs2)cc1	-219*
CCc1c(C(=O)NC2CCCc3ccccc32)[nH]c(C)c1C(C)=O (stereo not drawn)	64
Cc1cc(NC(=O)CC#N)n(-c2nc3ccccc3[nH]2)n1	-71*
Fc1cc(F)c2nc(N3CCCCC3)sc2c1	-98*
Cc1ccc(/C=C2\SC(=S)N(CCCC(=O)Nc3ccccc3C(=O)O)C2=O)cc1	68
Cc1ccc2oc(C(=O)NCC(c3ccco3)N(C)C)c(C)c2c1 (stereo not drawn)	-73*
Cc1cc2nc(/C=C/c3cccnc3)[nH]c2cc1C	92
CCOc1ccc(C(Nc2cccnc2)c2cc(Cl)c3cccnc3c2O)cc1 (stereo not drawn)	67
Cc1ccccc1NC(=O)c1nnn(-c2ccc3c(c2)OCCO3)c1N	-135*
CCC(=O)c1ccc(OCc2ccccc2)c(OC)c1	-85*
CCCC(=O)Nc1ccc(NC(=O)c2cc3ccccc3o2)c(OC)c1	-222*
COC(=O)c1sccc1NC(=O)COc1ccc(Cl)cc1Cl	-162*
C/C(=N/NC(=O)c1cccs1)c1cccc(N)c1	-86*
C(=N\N=C\c1ccccc1)/c1ccccc1	-96*
Cc1cc(C)[n+]2n1C(=O)C(c1ccccc1)=C2[O-]	-93*
COc1ccc(NC(=O)CCn2cc(C)c3ccccc32)cc1	-76*
CC(C)(C)c1ccc(C(=O)Nc2ncn[nH]2)cc1	-134*
O=C(CSc1nnc(NC(=O)c2ccccc2F)s1)NCc1ccc(F)cc1	-84*
COc1ccc(-c2cc(C(=O)NCc3cccnc3)no2)cc1	-117*
CC(C)(C)c1ccc(OCC(=O)N2CCCCCC2)c(Br)c1	-144*
C=CCOc1ccc(/C=C/C(C)=N\O)cc1	-110*
C/C(CC(=O)Nc1ccc(Cl)cc1C(F)(F)F)=N\NC(=O)c1cccs1	-106*
Clc1cccc(N/N=C/c2ccc(N3CCOCC3)s2)c1	-167*
CC(=O)Nc1cccc(Oc2nc(-c3ccccn3)nc3ccccc23)c1	-129*
Cn1cnnc1SCC(=O)Nc1ccc2nc(SCc3ccccc3)sc2c1	-142*
COc1ccc(OCCOc2ccccc2[N+](=O)[O-])cc1	-153*
COc1ccccc1CCNC(=O)C(=O)c1cn(CC(=O)N2CCOCC2)c2ccccc12	-106*
COc1ccc(OCc2csc(N)n2)cc1	-117*
O=C(CCC1CCCCC1)Nc1ccccc1O	-163*
Cc1ccc2nc(NC(=S)NC(=O)c3ccco3)sc2c1	-148*
